Source: PubChem BioAssay (National Center for Advancing Translational Sciences (NCATS))
Shown is part of a subset that was picked to be rich in hits.
GBA mod: Glucocerebrosidase; Lysosomal acid glucosylceramidase (Homo sapiens), P04062; purified enzyme, resorufin glucoside fluorescence (screen aimed at inhibitors), 20 min; Potency, µM; 48,000 compounds, 1.1% hits; AID 360, 2006; in the data active = potency below about 15 µM; inconclusive = mostly about 16 µM to 33 µM;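 also: the screen sought inhibitors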
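Normal human glucocerebrosidase (0.2 nM final) was assayed with resorufin β-D-glucopyranoside (30 uM final) in 50mM citric acid/KH2PO4, 10mM sodium taurocholate, 0.01% tween-20, pH 5.9. Compounds were titrated; fluorescence (Ex 548, Em 600) read after 20 min at RT.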
Casp7 inh: qHTS Assay for Allosteric/Competitive Inhibitors of Caspase-7; 75,000 compounds, 0.02% hits; recombinant caspase-7, Ac-DEVD-AFC fluorescence rate; AID 889, 2007; Potency, µM (top dose mostly 57.5 µM), usual class: inhibitors; P55210; active = well fitted inhibition curve with a large enough effect in the main read-out, with a control signal flat, not every such curve was filed as active; inconclusive = small, poorly fitted or top-dose-only effect, or a change in a side signal
Target sequence (P55210 24-198 limits assumed): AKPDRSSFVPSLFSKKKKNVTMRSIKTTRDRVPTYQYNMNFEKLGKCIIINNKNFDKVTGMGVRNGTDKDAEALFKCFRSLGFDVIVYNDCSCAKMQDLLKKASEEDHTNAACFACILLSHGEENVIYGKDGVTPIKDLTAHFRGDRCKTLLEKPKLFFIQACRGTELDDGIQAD
Target sequence (P55210 207-303 limits assumed): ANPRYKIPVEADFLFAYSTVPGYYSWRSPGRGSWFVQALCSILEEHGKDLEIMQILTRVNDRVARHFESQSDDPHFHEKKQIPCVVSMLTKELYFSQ
Casp1 inh: qHTS Assay for Allosteric/Competitive Inhibitors of Caspase-1; Caspase-1 enzyme, Ac-WEHD-AFC fluorogenic rate; AID 900, 2007; P29466; Potency, µM (titrated, usually from 57.5 µM), most hits filed as inhibitors; 75,000 compounds, 0.03% hits
Target sequence (P29466 120-297 limits assumed): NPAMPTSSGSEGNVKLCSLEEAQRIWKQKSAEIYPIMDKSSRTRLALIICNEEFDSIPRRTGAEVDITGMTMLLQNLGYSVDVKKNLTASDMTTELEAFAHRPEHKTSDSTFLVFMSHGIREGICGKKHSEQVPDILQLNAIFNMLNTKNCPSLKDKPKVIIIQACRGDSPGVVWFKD
Target sequence (P29466 317-404 limits assumed): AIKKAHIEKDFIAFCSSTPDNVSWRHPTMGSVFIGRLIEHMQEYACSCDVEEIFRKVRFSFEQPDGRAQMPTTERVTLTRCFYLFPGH
USP2a inh: qHTS Assay for Inhibitors of Ubiquitin-specific Protease USP2a. USP2a enzymatic assay, qHTS inhibition. Potency, µM (top dose mostly 38.3 µM), actives largely listed as inhibitors. 60,000 compounds, 0.1% hits; also: nearly all actives have a fitted effect of over 60% in size
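USP2 core (20 nM final) was preincubated with compound for 30 min at RT in 20 mM Tris-HCl pH 8.0, 2 mM CaCl2, 2 mM beta-mercaptoethanol; Ub-PLA2 (20 nM) plus NBD C6-HPC (20 uM) then added, fluorescence read after 2.5 h.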
Numbers stand for hits; – = inactive; ? = inconclusive; · = no result given; [ ] = another dose, or the depositor's remark. Unless noted, calls follow the shape of the dose curve; as a rule, active = well fitted curve in the direction sought with a large enough effect; inconclusive = small, poorly fitted or top-dose-only effect, or another doubt; inactive = no such curve, though single readings can be large; an effect the other way counts as inactive or inconclusive.

SMILES	GBA mod	Casp7 inh	Casp1 inh	USP2a inh
CCOC(=O)N(C)c1ccc(C(O)(C(F)(F)F)C(F)(F)F)cc1	?	–	–	–
CN(C)C(=O)c1ccc(-c2ccc3ncnc(NCc4ccccc4)c3c2)cc1	·	–	–	–
CCN(CC)CCCCNC(=O)c1ccc(Cc2nc3ccccc3[nH]2)cc1	·	–	–	·
COc1ccc(OC)c(S(=O)(=O)n2ccnc2)c1	·	–	–	·
COC(=O)c1ccc(C2C(C#N)=C(C)NC3=C2C(=O)CC(C)(C)C3)cc1 (stereo not given)	12	?	·	–
O=C(O)c1ccncc1.O=C(O)c1ccncc1.[Cl][Pt]([Cl])([Cl])[Cl]	·	–[11.5 µM]	–[11.5 µM]	·
N#CC1=C(N)N(c2ccccc2C#N)C2=C(C(=O)CCC2)C1c1ccsc1 (stereo not given)	–	–	–	–
CCCn1cnc2c(c1=O)c1nc3ccccc3nc1n2CCc1ccccc1	7	–	–	–
CCc1ccc(CNc2ccc(N3CCN(C(C)=O)CC3)cc2)cc1	12	–	–	–
COc1ccccc1-c1nccc(NCc2cccs2)n1	·	–	–	–
O=C(Cn1c(=O)[nH]n(-c2ccccc2)c1=O)N1CCCc2ccccc21	9	–	–	–
CN1C[C@@H](C(=O)N[C@]2(C)O[C@]3(O)[C@H]4CCCN4C(=O)[C@H](Cc4ccccc4)N3C2=O)C[C@H]2c3cccc4[nH]cc(c34)C[C@@H]21	·	–	–	–
Cc1cccc(N(C)S(=O)(=O)c2ccc3[nH]cc(C(=O)N4CCOCC4)c(=O)c3c2)c1	–	–	–	–
COc1ccccc1Nc1nc(N)nc(CN2CCN(c3ccccc3F)CC2)n1	2.4	–	–	–
COc1ccccc1N1CCN(Cc2nc(N)nc(Nc3ccc(C)c(Cl)c3)n2)CC1	5.3	–	–	–
CC(=O)N1CCN(c2ccc(NCc3ccc(C)cc3)cc2)CC1	12	–	–	–
O=C(CSc1nnc(Cc2csc(Nc3cccc(Cl)c3)n2)o1)N1CCc2ccccc21	14	–	–	–
C#CCn1cnc2c(cnn2-c2ccc(C)c(C)c2)c1=O	15	–	–	–
Cc1ccc(-n2c(SCC(=O)NCC3CCCO3)nc3n[nH]c(C)c3c2=N)cc1Cl (stereo not given)	14	–	–	–
CC(C)[C@H]1C(=O)C(C(N)=O)=C(O)[C@]2(O)C(=O)C3=C(O)c4c(O)ccc(N(C)C)c4C[C@H]3C[C@@H]12	·	–	–	–
C[C@@H](c1ccccc1)N1C(=O)[C@H]2[C@@H]3[C@H](O)C=CC(=O)[C@H]3CC[C@H]2C1=O	·	–[11.5 µM]	–[11.5 µM]	·
COc1ccccc1Nc1nc(N)nc(CSc2ncccn2)n1	–	–	–	–
O=C(NCc1ccccc1)c1ccc(Cc2nc3ccccc3[nH]2)cc1	·	–	–	·
C=CCn1c(C)cc(C(=O)CSc2nc3ccccc3o2)c1C	–	–	–	–
CNc1ccc(C(O)(C(F)(F)F)C(F)(F)F)cc1C(O)(C(F)(F)F)C(F)(F)F	13	–	–	–
SMILES	GBA mod	Casp7 inh	Casp1 inh	USP2a inh
O=C(Nc1nnc(C(F)(F)F)s1)c1cccnc1	·	–	–	–
COCc1nnc(NC(=O)c2ccc(NC(C)=O)cc2)s1	6.8	–	–	–
CC1=C(C#N)C(c2cn(-c3ccccc3)nc2-c2cccs2)C(C#N)=C(C)N1	–	–	–	–
Cc1cccc(N(C)S(=O)(=O)c2ccc3[nH]c(=O)c(=O)[nH]c3c2)c1	11	–	–	–
O=c1[nH]c2[nH]c(=S)[nH]c(=S)c2[nH]1	·	–[11.5 µM]	–[11.5 µM]	·
CCCc1c(C)c2cccc(C)c2[nH]c1=O	·	–	–	–
NCC[C@H]1CCC[C@H](CCN)N1	·	–	–	–
N#Cc1ccccc1NC(=O)c1ccccc1OCC(=O)Nc1ccc2c(c1)oc1ccccc12	11	–	–	–
N#CC1=C(N)C(C#N)(C#N)[C@H](c2ccncc2)[C@H]2CC3(CC=C12)OCCO3	–	–	–	–
Cc1ccc(-n2ncc3c(=O)n(CC#N)cnc32)cc1C	–	–	–	–
O=C(Nc1nc(-c2ccc(S(=O)(=O)N3CCCCCC3)cc2)cs1)c1cccs1	14	–	–	–
CCN1CCN(c2ccc(NC(=O)COc3ccccc3Cl)cc2)CC1	15	–	–	–
O=C(CSc1nc2ccccc2o1)c1ccc2c(c1)OCCO2	14	–	–	–
COC(=O)c1ccc(CSc2nc3c(c(=O)n2-c2ccc(Br)cc2)SCC3)o1	4.9	–	–	–
NC1=NC(c2cn(-c3ccccc3)nc2-c2cccs2)n2c(nc3ccccc32)N1 (stereo not given)	12	–	–	–
CC(=O)[C@@]1(O)CC[C@@H]2[C@@H]3CCC4=CC(=O)CC[C@@]4(C)[C@H]3CC[C@]21C	·	–	–	–
O=C(CSc1nnc(CNc2ccccc2)o1)N1CCc2ccccc21	–	–	–	–
OC[C@@H]1O[C@@H](n2cnc3c(N[C@@H]4C[C@@H]5CC[C@H]4C5)ncnc32)[C@@H](O)[C@H]1O	·	–	–	–
CC(=O)NCCNc1nc(-c2cccnc2)nc2ccccc12	·	–	–	–
CCN1CCN(c2ccc(NC(=O)Cc3ccccc3)cc2)CC1	–	–	–	–
CC(=O)Nc1ccc(N2CCN(C(C)=O)CC2)cc1	–	–	–	–
COc1ccc(N2CCN(Cc3nc(N)nc(Nc4ccccc4OC)n3)CC2)cc1	3.9	–	–	–
COc1ccc(C(=O)Nc2nnc(C(F)(F)F)s2)cc1	3.3	–	–	–
O=C(Nc1ccc(Br)c2cccnc12)c1ccc(Cn2cc(Cl)cn2)o1	9.2	–	–	–
Cc1cc(C(=O)CSc2nc3ccccc3o2)c(C)n1C1CC1	14	–	–	–
SMILES	GBA mod	Casp7 inh	Casp1 inh	USP2a inh
CCCC(=O)Nc1ccc(C(=O)Nc2nnc(COC)s2)cc1	0.77	–	–	–
Cc1ccc(C2C3CSCC=C3C(C#N)=C(N)C2(C#N)C#N)cc1 (stereo not given)	12	–	?	–
CCc1nnc2c3cnn(-c4ccc(C)c(C)c4)c3ncn12	0.21	–	–	–
CCCn1c(=O)c(C(=O)Nc2ccccc2C(=O)OC)c(O)c2ccccc21	14	–	–	–
O=Nc1c(-c2c(O)[nH]c3cc(Br)ccc23)[nH]c2ccccc12	·	–	–	13µM
COCc1nnc(NC(=O)CCc2ccccc2)s1	–	–	–	–
Nc1nc(Cl)nc2c1ncn2[C@@H]1O[C@@H](COP(=O)(O)OP(=O)(O)OP(=O)(O)O)[C@@H](O)[C@H]1O	·	–	–	–
COc1ccc(C2C(C#N)=C(C)NC3=C2C(=O)CC(C)(C)C3)c(OC)c1 (stereo not given)	·	?	·	–
CCCCN1CCc2c([nH]c3c(C)cccc23)C1=O	9.8	–	–	–
N#CC1=C(N)N(c2ccccc2)C2=C(C(=O)CCC2)C1c1cccs1 (stereo not given)	13	–	–	–
O=C(CSc1nnc2ccccn12)c1ccc2c(c1)OCCO2	·	–	–	–
CCCn1cnc2c(c1=O)c1nc3ccccc3nc1n2CCC1=CCCCC1	–	–	–	–
COCc1nnc(NC(=O)c2cccs2)s1	?	–	–	–
